Results: PubChem BioAssay (Tox21)
Values without a mark were called inactive. Results filed as inconclusive are left out. Where a call stands in place of a potency, no number is given. Calls of active or inactive are those of the source. Unless noted, calls follow the shape of the dose curve; as a rule, active = well fitted curve in the direction sought with a large enough effect in the repeat runs; inconclusive = weak or mixed curves; inactive = no such curve, though single readings can be large; an effect the other way counts as inactive or inconclusive.

Key:
[1] = qHTS assay to identify small molecule antagonists of the estrogen related receptor (ERR) signaling pathway from Tox21 library - cell viability counter screen (AID 1224834); also: nearly all actives have a fitted effect of over 30% in size; also: potency is read from the fitted curve at half-maximal effect
Procedure, shortened: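 Fluorescence from CellTiter-Fluor gives the viability read-out, taken 30 min after reagent addition. Before that, ERR cells seeded 6 h earlier were incubated with compounds for 17.5 h at 37 C.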

[2] = biological target: Luciferin 4-monooxygenase (Photinus pyralis) (UniProt P08659); experiment: qHTS assay to identify small molecule inhibitors of firefly luciferase (AID 1224835); also: nearly all actives have a fitted effect of over 25% in size; also: potency is read from the fitted curve at half-maximal effect
Chain of Luciferin 4-monooxygenase (Photinus pyralis) (P08659 whole entry, looked up): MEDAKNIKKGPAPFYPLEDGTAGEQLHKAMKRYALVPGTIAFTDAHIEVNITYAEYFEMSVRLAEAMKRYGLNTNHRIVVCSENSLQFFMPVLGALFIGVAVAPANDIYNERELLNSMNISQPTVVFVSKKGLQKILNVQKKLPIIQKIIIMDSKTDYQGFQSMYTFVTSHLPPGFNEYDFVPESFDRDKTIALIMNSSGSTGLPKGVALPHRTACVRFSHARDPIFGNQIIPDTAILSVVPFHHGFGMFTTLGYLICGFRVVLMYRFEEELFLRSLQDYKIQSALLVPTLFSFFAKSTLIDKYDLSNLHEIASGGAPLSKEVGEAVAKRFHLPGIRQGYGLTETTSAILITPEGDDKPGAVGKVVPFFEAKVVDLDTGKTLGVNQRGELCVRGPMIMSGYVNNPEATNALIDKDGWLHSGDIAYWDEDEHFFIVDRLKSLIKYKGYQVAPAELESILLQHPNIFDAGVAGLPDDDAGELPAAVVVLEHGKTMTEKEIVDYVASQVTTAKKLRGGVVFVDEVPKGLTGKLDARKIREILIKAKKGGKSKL
Procedure, shortened: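 Biochemical qHTS: compounds run as interplate titrations against purified firefly enzyme, with D-luciferin and ATP each at its KM concentration. Light output recorded by CCD imaging.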

[3] = biological target: Nuclear receptor subfamily 1 group I member 3 (Homo sapiens) (UniProt Q14994); experiment: qHTS assay to identify small molecule antagonists of the constitutive androstane receptor (CAR) signaling pathway (AID 1224838);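 also: HepG2 cells stably expressing hCAR with CYP2B6 luciferase reporter stimulated by CITCO; nearly all actives have a fitted effect of over 40% in size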; also: potency is read from the fitted curve at half-maximal effect
Chain of Nuclear receptor subfamily 1 group I member 3 (Homo sapiens) (Q14994 whole entry, looked up): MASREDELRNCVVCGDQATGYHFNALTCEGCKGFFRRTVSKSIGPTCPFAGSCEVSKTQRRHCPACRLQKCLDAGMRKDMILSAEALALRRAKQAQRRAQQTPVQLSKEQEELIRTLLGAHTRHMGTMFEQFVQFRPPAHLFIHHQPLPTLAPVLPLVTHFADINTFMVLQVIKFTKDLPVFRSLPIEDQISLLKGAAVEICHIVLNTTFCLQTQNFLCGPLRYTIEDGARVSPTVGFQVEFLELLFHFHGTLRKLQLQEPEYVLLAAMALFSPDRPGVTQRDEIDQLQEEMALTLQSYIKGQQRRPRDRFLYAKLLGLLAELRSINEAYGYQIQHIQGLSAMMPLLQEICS
Procedure, shortened: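 HepG2-CYP2B6-hCAR cells; 4 h pre-incubation; cpd (15 conc) + CITCO 50 nM final; 24 h, 37 C/5% CO2; ONE-Glo, luminescence.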

[4] = biological target: Nuclear receptor subfamily 1 group I member 3 (Homo sapiens) (UniProt Q14994); experiment: qHTS assay to identify small molecule agonists of the constitutive androstane receptor (CAR) signaling pathway (AID 1224839);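 also: HepG2 cells stably carrying human CAR and a CYP2B6 luciferase reporter; nearly all actives have a fitted effect of over 15% in size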
Procedure, shortened: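 Compounds tested at 15 concentrations on HepG2 cells stably harbouring hCAR and CYP2B6-2.2kb reporter constructs, co-treated with PK11195 (0.75 uM final), 24 h at 37 C; luminescent reporter signal quantified.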

[5] = qHTS assay to identify small molecule agonists of the hypoxia (HIF-1) signaling pathway (AID 1224846; active = well fitted activation curve with a large enough effect in the signal ratio in the repeat runs, not every such curve was filed as active; the % refers to the signal ratio)
Procedure, shortened: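 Cell line: CellSensor HRE-bla ME-180; 2,000 cells/well; 0.5% dialyzed FBS; 5 h preincubation; DMSO compound pin transfer; 17 h, 37C, 5% CO2; CCF4-AM added; bla FRET signal scored for activation.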

[6] = qHTS assay to identify small molecule agonists of H2AX - cell viability counter screen (AID 1224847; calls by dose curve; also: nearly all actives have a fitted effect of over 30% in size; also: potency is read from the fitted curve at half-maximal effect)
Procedure, shortened: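 Compounds tested at 15 concentrations were incubated 3 hr at 37C with wild-type CHO-K1 cells; cellular ATP-based luminescence (CellTiter-Glo) indicated viability.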

[7] = qHTS RealTime-Glo MT Cell Viability Assay in HEK293 cells - 32 hour (AID 1224868); also: nearly all actives have a fitted effect of over 50% in size; also: potency is read from the fitted curve at half-maximal effect
Procedure, shortened: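 Viability tracked continuously by luminescence as live cells reduce a prosubstrate for NanoLuc; HEK293 cells preincubated 5 h, compound-treated at 37 C, and read at 0, 8, 16, 24, 32 and 40 h.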

[8] = A CellTox Green Cytotoxicity Assay to monitor cytotoxicity in HEK293 cells - 0 hour (AID 1224869); also: nearly all actives have a fitted effect of over 50% in size
Procedure, shortened: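 Nonlytic real-time cytotoxicity: HEK293 + CellTox Green reagent plated, 5 h preincubation, pintool compound addition (23 nL in DMSO), 37 C for 40 h, fluorescence measured at successive time points.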

[9] = qHTS assay to identify small molecule antagonists of the constitutive androstane receptor (CAR) signaling pathway - cell viability counter screen (AID 1224837); also: nearly all actives have a fitted effect of over 45% in size
Procedure, shortened: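 HepG2-CYP2B6-hCAR cells, 2500/well, 4 hr pre-incubation; compound titration, 15 conc.; CITCO 50 nM final; 23 hr, 37 C/5% CO2; CellTiter-Fluor, fluorescence intensity.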

[10] = qHTS assay to identify small molecule antagonists of the estrogen related receptor signaling pathway with the pleiotropic PPARgamma coactivator (PGC) from Tox21 10K library - cell viability counter screen (AID 1224840; active = well fitted cell-killing curve with a large enough effect in the repeat runs, not every such curve was filed as active; also: nearly all actives have a fitted effect of over 40% in size)
Procedure, shortened: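 PGC/ERR cells, 2,000/well; 6 h pre-incubation 37 C/5% CO2; cpd in DMSO via pin tool; 17.5 h 37 C; CellTiter-Fluor, 30 min; fluorescence.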

[11] = qHTS assay to identify small molecule agonists of the hypoxia (HIF-1) signaling pathway - cell viability counter screen (AID 1224844; calls by dose curve; also: nearly all actives have a fitted effect of over 50% in size; also: potency is read from the fitted curve at half-maximal effect)
Procedure, shortened: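 ME-180 HRE-bla cells, 2,000/well, 0.5% dialyzed FBS; 5 hr settle, 17 hr compound at 37C/5% CO2; CCF4-AM reporter read first, then CellTiter-Glo luminescence after 30 min RT.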

[12] = qHTS assay to identify small molecule agonists of H2AX (AID 1224845; active = well fitted activation curve with a large enough effect in the signal ratio in the repeat runs, not every such curve was filed as active; the % refers to the signal ratio)
Procedure, shortened: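 Wild-type CHO-K1 cells, plated overnight, exposed 3hr at 37C to 15 concentrations (0.76% DMSO final). Lysed, then HTRF anti-pH2AX (S139) cryptate and anti-H2AX-d2 antibodies, 24 hr room temperature; 665/620 nm emission read.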

[13] = qHTS assay to identify small molecule antagonists of the estrogen related receptor (ERR) signaling pathway from Tox21 library (AID 1224848); also: nearly all actives have a fitted effect of over 50% in size; also: potency is read from the fitted curve at half-maximal effect
Procedure, shortened: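 Luminescent reporter read-out (ONE-Glo) from NTP's ERR cell line after 18 h treatment at 37 C with DMSO-dissolved Tox21 compounds; cells pre-plated 6 h beforehand at 2,000 per well.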

[14] = qHTS assay to identify small molecule agonists of the estrogen related receptor (ERR) signaling pathway from Tox21 library (AID 1224849; calls by dose curve; also: nearly all actives have a fitted effect of over 15% in size); details: ERR reporter cell line, ONE-Glo luciferase, 18 h; at 92.4 µM (top of the series) unless noted
Procedure, shortened: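 ERR cells, 6 h pre-incubation 37 C/5% CO2; cpd in DMSO pinned; 18 h 37 C; ONE-Glo added, 30 min RT; luminescence read. Agonist mode, qHTS.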

[15] = qHTS RealTime-Glo MT Cell Viability Assay in HepG2 cells - 40 hour (AID 1224870); also: nearly all actives have a fitted effect of over 50% in size; also: potency is read from the fitted curve at half-maximal effect
Procedure, shortened: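 HepG2 cells (600/well) mixed with RealTime-Glo MT reagent, settled 5 h at 37 C/5% CO2 before compound addition. Nonlytic NanoLuc luminescence from viable-cell prosubstrate reduction read repeatedly during 40 h treatment at 37 C.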

[16] = qHTS assay to identify small molecule agonists of the estrogen related receptor signaling pathway with the pleiotropic PPARgamma coactivator (PGC) from Tox21 10K library (AID 1224842); also: nearly all actives have a fitted effect of over 15% in size; also: potency is read from the fitted curve at half-maximal effect
Procedure, shortened: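 PGC/ERR reporter cell line, 2,000 cells per well, incubated 6 h at 37 C before 23 nL compound in DMSO was added. After 18 h at 37 C, One-Glo luminescence read following 30 min at room temperature.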

[17] = qHTS assay to identify small molecule antagonists of the estrogen related receptor signaling pathway with the pleiotropic PPARgamma coactivator (PGC) from Tox21 10K library (AID 1224841; call rule not given here)
Procedure, shortened: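 PGC/ERR cell line, 2,000 cells/well; 6 h pre-incubation 37 C/5% CO2; compounds (DMSO) pinned in; 18 h, 37 C; One-Glo, 30 min RT; luminescence.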

[18] = biological target: Thyrotropin receptor (Homo sapiens) (UniProt P16473); experiment: qHTS assay to identify small molecule agonists of the thyroid stimulating hormone receptor (TSHR) signaling pathway (AID 1224843; calls by dose curve; also: nearly all actives have a fitted effect of over 45% in size)
Chain of Thyrotropin receptor (Homo sapiens) (P16473 whole entry, looked up): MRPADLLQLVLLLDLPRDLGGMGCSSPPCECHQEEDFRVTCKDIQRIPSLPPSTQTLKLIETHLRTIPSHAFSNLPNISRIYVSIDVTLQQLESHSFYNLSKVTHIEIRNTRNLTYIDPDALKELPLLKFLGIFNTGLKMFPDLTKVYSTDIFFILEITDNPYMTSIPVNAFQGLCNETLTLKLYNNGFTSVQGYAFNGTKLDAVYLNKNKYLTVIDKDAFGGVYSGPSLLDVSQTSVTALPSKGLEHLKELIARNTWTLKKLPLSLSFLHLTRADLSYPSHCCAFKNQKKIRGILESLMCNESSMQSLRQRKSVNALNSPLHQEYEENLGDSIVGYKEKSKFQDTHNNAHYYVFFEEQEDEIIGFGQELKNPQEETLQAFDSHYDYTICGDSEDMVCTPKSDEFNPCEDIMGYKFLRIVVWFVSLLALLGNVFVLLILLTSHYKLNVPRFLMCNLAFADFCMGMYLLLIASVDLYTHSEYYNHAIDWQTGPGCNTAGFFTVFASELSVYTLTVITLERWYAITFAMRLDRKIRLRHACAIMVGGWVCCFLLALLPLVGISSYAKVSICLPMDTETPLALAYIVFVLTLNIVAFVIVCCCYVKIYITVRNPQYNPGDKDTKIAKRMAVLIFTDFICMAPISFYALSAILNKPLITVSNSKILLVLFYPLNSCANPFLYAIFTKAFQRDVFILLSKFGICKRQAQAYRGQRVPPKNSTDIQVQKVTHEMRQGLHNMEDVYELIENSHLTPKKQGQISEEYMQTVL
Procedure, shortened: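 Steps: seed 800 TSHR-HEK293 cells per well; add test compound and hold 30 min at ambient temperature; dispense cAMP-d2 then anti-cAMP cryptate; incubate 1 h at ambient; measure fluorescence intensity.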

[19] = qHTS RealTime-Glo MT Cell Viability Assay in HepG2 cells - 24 hour (AID 1224867); also: nearly all actives have a fitted effect of over 50% in size
Procedure, shortened: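 Viability was tracked continuously by NanoLuc luminescence from prosubstrate reduced by living HepG2 cells, at successive time points over 40 h of compound exposure. Cells with reagent were preincubated 5 h at 37 °C before compound addition.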

[20] = qHTS assay to identify small molecule agonists of the constitutive androstane receptor (CAR) signaling pathway - cell viability counter screen (AID 1224836); also: nearly all actives have a fitted effect of over 45% in size; also: potency is read from the fitted curve at half-maximal effect
Procedure, shortened: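 23 h treatment, 37 C, 5% CO2. Cell line: HepG2 stably expressing hCAR with a CYP2B6-2.2kb construct. Co-treatment: PK11195, 0.75 uM final. Read-out: CellTiter-Fluor fluorescence intensity.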

| Compound | Potency [1] | Potency [2] | Potency [3] | Potency [4] | outcome [5] | Potency [6] | Potency [7] | Potency [8] | Potency [9] | Potency [10] | Potency [11] | Potency [12] | Potency [13] | activity change, positive = activation [14] | Potency [15] | Potency [16] | Potency [17] | Potency [18] | Potency [19] | Potency [20] |
| --- | --- | --- | --- | --- | --- | --- | --- | --- | --- | --- | --- | --- | --- | --- | --- | --- | --- | --- | --- | --- |
| CC[C@@H]([C@H](C)O)n1ncn(-c2ccc(N3CCN(c4ccc(OC[C@@H]5CO[C@@](Cn6cncn6)(c6ccc(F)cc6F)C5)cc4)CC3)cc2)c1=O | 9.44 µM (active) | inactive | inactive | inactive | inactive | 19.6 µM (active) | 3.01 µM (active) | inactive | – | – | – | – | – | – | – | – | – | – | – | – |
| CSc1ccc(Oc2ccc(S(N)(=O)=O)cc2CN(C)C)cc1C | inactive | inactive | inactive | inactive | inactive | – | 43.6 µM (active) | – | inactive | inactive | inactive | inactive | 5.45 µM (active) | -34.7% | inactive | – | – | – | – | – |
| CCCCC1C(=O)N(c2ccccc2)N(c2ccc(O)cc2)C1=O (configuration not stated) | 18.8 µM (active) | inactive | – | inactive | inactive | – | – | inactive | – | – | – | inactive | 21.1 µM (active) | -65.4% [at 42.5 µM] | 23.9 µM (active) | inactive | – | – | – | – |
| NC(=O)Nc1ccc(Cl)cc1 | inactive | inactive | inactive | inactive | inactive | inactive | inactive | inactive | inactive | inactive | inactive | – | inactive | 0.227% | inactive | inactive | inactive | inactive | inactive | – |
| CC#N | inactive | inactive | – | – | inactive | inactive | inactive | inactive | inactive | inactive | inactive | – | inactive | 6.68% | inactive | – | – | inactive | inactive | – |
| COc1cc2c(N3CCN(C(=O)Nc4ccc(OC(C)C)cc4)CC3)ncnc2cc1OCCCN1CCCCC1 | 29.8 µM (active) | inactive | 15 µM (active) | inactive | inactive | inactive | 9.52 µM (active) | inactive | – | – | – | inactive | – | -32.4% [at 42.5 µM] | – | 33.5 µM (active) | – | inactive | inactive | – |
| CC(=O)Nc1ccc(N)cc1 | inactive | inactive | – | – | inactive | inactive | inactive | – | inactive | – | inactive | inactive | – | – | inactive | – | – | inactive | inactive | inactive |
| NC(=O)N(O)[C@@H]1C=C[C@H](Oc2cccc(Oc3ccc(F)cc3)c2)C1 | inactive | 31.7 µM (active) | – | – | inactive | inactive | 17.4 µM (active) | inactive | inactive | – | inactive | inactive | inactive | -15% | inactive | 27.3 µM (active) | – | inactive | inactive | – |
| Nc1ccc(S(=O)(=O)O)cc1 | inactive | inactive | inactive | inactive | inactive | inactive | inactive | inactive | inactive | inactive | inactive | inactive | inactive | 2.73% | inactive | inactive | inactive | – | inactive | – |
| COC(=O)CC(=O)C(C)(C)C | inactive | inactive | – | – | – | inactive | inactive | inactive | inactive | – | – | inactive | – | – | inactive | – | – | inactive | inactive | inactive |
| CC(C)C(OC(=O)c1ccccc1)C(C)(C)COC(=O)c1ccccc1 (configuration not stated) | inactive | inactive | inactive | – | inactive | – | inactive | inactive | inactive | inactive | inactive | – | – | – | inactive | – | – | – | inactive | – |
| CCCCC(=O)O[C@]1(C(=O)CO)CC[C@H]2[C@@H]3CCC4=CC(=O)CC[C@]4(C)[C@H]3[C@@H](O)C[C@@]21C | inactive | inactive | inactive | inactive | inactive | inactive | inactive | inactive | inactive | inactive | inactive | inactive | – | -22.8% [at 42.5 µM] | inactive | inactive | – | inactive | inactive | – |
| CO[C@H]1O[C@H](CO)[C@@H](O)[C@H](O)[C@H]1O | inactive | inactive | inactive | inactive | inactive | inactive | inactive | inactive | inactive | inactive | inactive | inactive | inactive | 10.5% | inactive | inactive | inactive | inactive | inactive | – |
| NCC1CCCC(CN)C1 (configuration not stated) | inactive | inactive | – | inactive | inactive | inactive | inactive | inactive | inactive | – | inactive | inactive | inactive | -0.124% | inactive | inactive | – | – | inactive | – |
| COCCOC | 1.04 µM (active) | – | 9.24 µM (active) | inactive | inactive | inactive | 0.74 µM (active) | – | – | – | 4.67 µM (active) | – | 1.46 µM (active) | -69.9% | inactive | – | – | inactive | inactive | 1.64 µM (active) |
